Source: PubChem BioAssay (NCI)
Several values for one entry are separate records, joined by “and”; a condition that tells them apart may be missing. Equal entries are not always repeated. Compounds without any hit were thinned out: in the full panel of roughly 83,000, 20% have a hit.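 For each line, cells grew in 96-well plates with the test compound present at a single concentration for 48 hours.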 Unmarked numbers belong to inactive results. Activity calls are given as the source filed them. The calls were made as follows: active = growth percent below 10; inactive = the rest.

Legend:
Assay in all cases: NCI-60 one-dose screen, 48 h (100 = growth as untreated, 0 = no growth, -100 = all killed)
Settings in all cases: 10 µM unless noted
SR leukemia = system: SR leukemia
RPMI-8226 leukemia = system: RPMI-8226 leukemia
OVCAR-8 ovarian = system: OVCAR-8 ovarian
OVCAR-5 ovarian = system: OVCAR-5 ovarian
OVCAR-4 ovarian = system: OVCAR-4 ovarian
SK-OV-3 ovarian = system: SK-OV-3 ovarian
IGROV1 ovarian = system: IGROV1 ovarian
OVCAR-3 ovarian = system: OVCAR-3 ovarian
HS 578T breast = system: HS 578T breast
NCI/ADR-RES ovarian = system: NCI/ADR-RES ovarian

Row | SMILES | growth (SR leukemia) | growth (RPMI-8226 leukemia) | growth (OVCAR-8 ovarian) | growth (OVCAR-5 ovarian) | growth (OVCAR-4 ovarian) | growth (SK-OV-3 ovarian) | growth (IGROV1 ovarian) | growth (OVCAR-3 ovarian) | growth (HS 578T breast) | growth (NCI/ADR-RES ovarian)
1 | COc1ccc(N=Nc2c(N)nn3c(-c4cc5ccccc5oc4=O)ccnc23)cc1 | 21% | 72.8% | 38.8% | 68.5% | 70.8% | 57.8% | 29.4% | 74.3% | 29.1% | 22.1%
2 | Cc1ccc(-c2cc(-c3ccccc3)[nH]c(=O)c2C#N)cc1 | 73.3% | 76.7% | 93.5% | 109% | 94.1% | 107% | 91.9% | 98.4% | 84.6% | 82.3%
3 | COc1c(B(O)O)cc(F)cc1-c1nc2c(F)cc3[nH]ncc3c2c2c1CCCC2 | 33% | -5.25% (active) | 10.2% | 15.9% | 39.4% | 25.1% | 14.6% | 18.6% | 11.4% | 17.4%
4 | COc1ccc2[nH]c(=O)c(CSc3ccccc3Nc3nccc(-c4ccc(Cl)cc4)n3)cc2c1 | -1.58% (active) | 30.4% | 39.5% | 84.7% | 38.3% | 57.7% | 55.9% | 39.8% | 37.1% | 34.4%
5 | COc1ccc(N=Nc2c(N)nn3c(-c4ccc([N+](=O)[O-])cc4)ccnc23)cc1 | 98.2% | 94% | 107% | 113% | 92.8% | 106% | 104% | 113% | 89% | 97.8%
6 | O=C(CSc1nc2c(c(=O)[nH]1)CCCC2)Nc1ccccc1C(=O)O | 88.5% | 104% | 109% | 106% | 125% | 106% | 110% | 91.7% | 108% | 112%
7 | CN(C)c1nc(NCCNS(=O)(=O)c2ccc(C3=Nc4c(N)nc(N)nc4NC(c4ccc(Cl)cc4)C3)cc2)nc(N2CCOCC2)n1 (stereo not given) | 31.9% | 21.4% | 64.3% | 82.7% | 66.9% | 75.9% | 45% | 65.5% | 45.2% | 85.7%
8 | O=C(Nc1ccc(Br)cc1)Nc1ccc(-c2ccc3c(c2)NC(=O)/C3=C\c2ccc[nH]2)cc1 | 18.4% | 32.2% | 35.4% | 55.3% | 33.9% | 77.1% | 46.9% | 12.3% | 56% | 25.7%
9 | O=c1[nH]c2ccccc2cc1CSc1ccccc1Nc1nccc(-c2ccc3c(c2)OCO3)n1 | 103% | 92.2% | 46.8% | 99.5% | 25.4% | 82.7% | 99.2% | 83.9% | 34.7% | 53.1%
10 | COc1ccc(/C=C/C(=O)c2ccc(OC)c(S(N)(=O)=O)c2)c(C(F)(F)F)c1 | 0.801% (active) | 3.98% (active) | 6.69% (active) | 3.65% (active) | 18.6% | 66.6% | 1.64% (active) | 15.8% | 49.3% | -31.4% (active)
11 | O=C1Nc2ccccc2/C1=C/C(=O)c1cc2ccccc2oc1=O | 56.8% | 95.9% | 109% | 112% | 104% | 91.9% | 98.3% | 55.9% | 105% | 107%
12 | Cc1ccc(S(=O)(=O)Nc2ccc(-c3ccc4c(c3)NC(=O)/C4=C\c3ccc[nH]3)cc2)cc1 | -3.97% (active) | 63.6% | 86.7% | 90.8% | 83.3% | 108% | 93.5% | 125% | 92.2% | 89%
13 | CN(C)c1nc(NCCNS(=O)(=O)c2ccc(C(=O)/C=C/c3ccccc3)cc2)nc(N2CCOCC2)n1 | -42.7% (active) | 0.0245% (active) | 83.4% | 93.6% | 88.3% | 97.7% | 80.5% | 111% | 76.1% | 82.4%
14 | O=C(COc1ccc(/C=C2/C(=O)Nc3ccc(Cl)cc32)cc1)Nc1ccc(Br)cc1 | -35.7% (active) | 14% | -44.4% (active) | 3.15% (active) | -54% (active) | -57.8% (active) | -22.2% (active) | -64.8% (active) | -14.2% (active) | -34% (active)
15 | O=[N+]([O-])c1cccc(-c2nnc3c(/C=C/c4ccc(F)cc4)nc4ccccc4n23)c1 | 85.2% | 102% | 85.2% | 108% | 73.7% | 101% | 109% | 116% | 47.9% | 87.4%
16 | C=CCSc1nnc(-c2c(C)nc3sccn23)o1 | 101% | 86% | 98.6% | 85.8% | 102% | 98.6% | 95.5% | 131% | 77.1% | 82.7%
17 | O=C(CSc1nnc(-c2ccc(-c3nc4ccccc4[nH]3)cc2)o1)Nc1ccc(Br)cc1 | 5.23% (active) | 7.82% (active) | 4.46% (active) | 44.7% | 54.3% | 79% | 35.8% | 34.2% | 57.2% | 21.5%
18 | Cn1cc(-c2cc3nc(-c4cn(C)c5ncccc45)cc(N)n3n2)c2cc(F)ccc21 | -31.3% (active) | 38.1% | 11.5% | 47.9% | 20.2% | 24.4% | 31.9% | 43.9% | 47.2% | 28.3%
19 | COC(=O)c1cc(C(=O)C(Br)Br)n2c1ccc1c3ccccc3ccc12 | 13.6% | 54.6% | 38.6% | 64.4% | 48.8% | 75.4% | 32.1% | 77% | 44.3% | 70.3%
20 | O=C(Nc1ccc(-c2ccc3c(c2)NC(=O)/C3=C\c2ccc[nH]2)cc1)Nc1ccc(Cl)c(C(F)(F)F)c1 | 6.31% (active) | 30.3% | 50.5% | 51.2% | 28.9% | 68.3% | 61.7% | 29.1% | 39% | 51.7%
21 | O=C(Cn1c(/C=C/c2ccc([N+](=O)[O-])cc2)nc2ccccc2c1=O)Nc1ccccc1 | 88.1% | 93.8% | 65.8% | 80% | 56.8% | 71.9% | 74.6% | 81.4% | 54.2% | 54%
22 | CCC(=O)c1cc(C(=O)OC)c2ccc3c4ccccc4ccc3n12 | 68.3% | 84.9% | 71.5% | 73.8% | 1.22% (active) | 122% | 70.2% | 67.5% | 63.3% | 76.6%
23 | O=C(NNC(=S)NC(=O)c1ccccc1)c1ccc(OCc2nc3ccc(Cl)cc3[nH]2)cc1 | 0.144% (active) | 5.01% (active) | -9.91% (active) | -43.7% (active) | 16.3% | -17.5% (active) | -46.5% (active) | 10.5% | 3.54% (active) | -25.3% (active)
24 | CC(=O)Nc1cccc(-n2c(COc3ccc(I)cc3)nc3ccccc32)c1 | 56.2% and 104% | 75.8% and 110% | 97.1% and 117% | 103% and 113% | 74.9% and 109% | 96.8% and 111% | 86.1% and 113% | 88.8% and 87.7% | 62.4% and 115% | 76.6% and 111%
25 | CC(C)(C)c1cc(-c2cc(-c3ccccc3)[nH]c(=O)c2C#N)cc(C(C)(C)C)c1 | 43.4% | 66.9% | 7.14% (active) | 45.9% | 5.22% (active) | 43.7% | 35.1% | 27.1% | -3.49% (active) | 25.9%
26 | Cc1ccc2nc(NC(=O)Nc3cccc(Cl)c3)sc2c1 | 89.9% | 96.7% | 107% | 118% | 99.5% | 102% | 98.4% | 123% | 116% | 93.9%
